Assay results taken from the supplement of paper PMC9262897, “Low-cost anti-mycobacterial drug discovery using engineered E. coli” (Nature Communications, 2022).
Counter-ions that a name gives are not always drawn. ± gives the standard deviation of the averaged measurements.

Test system: E. coli TESEC Mtb Alr
Assay: growth (OD600 after 10 h); higher = more growth (less inhibition)
Details: compound 0.1 mM
Protocol: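 TESEC Mtb Alr E. coli, or the Alr+ wild-type control, in 384-well plates with Prestwick library compounds at 0.1 mM and 1% DMSO, across arabinose induction levels of 1E3 to 1E7 nM. Growth is read as OD600 after 10 h at 37 °C in triplicate biological replicates.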

[1] = arabinose 1000 nM, raw OD600 reference: median of DMSO wells 0.294, cell-free background 0.041
[2] = arabinose 10000 nM, raw OD600 reference: median of DMSO wells 0.264, cell-free background 0.041
[3] = arabinose 100000 nM, raw OD600 reference: median of DMSO wells 0.201, cell-free background 0.041
[4] = arabinose 1000000 nM, raw OD600 reference: median of DMSO wells 0.193, cell-free background 0.041
[5] = arabinose 10000000 nM, raw OD600 reference: median of DMSO wells 0.146, cell-free background 0.041

Cc1ccc(S(=O)(=O)NC(=O)NN2CCCCCC2)cc1 [Tolazamide]
growth [1]: 0.293 ± 0.0069
growth [2]: 0.281 ± 0.005
growth [3]: 0.249 ± 0.0083
growth [4]: 0.186 ± 0.012
growth [5]: 0.17 ± 0.0032

CN[C@@H]1[C@H](O[C@H]2[C@H](O[C@H]3[C@H](O)[C@@H](O)[C@H](NC(=N)N)[C@@H](O)[C@@H]3NC(=N)N)O[C@@H](C)[C@]2(O)CO)O[C@@H](CO)[C@H](O)[C@H]1O [Dihydrostreptomycin sulfate]
growth [1]: 0.0419 ± 0.0011
growth [2]: 0.03877 ± 0.00012
growth [3]: 0.0454 ± 0.0053
growth [4]: 0.0395 ± 0.0004
growth [5]: 0.0485 ± 0.0005

CO[C@@H]1[C@@H](OC(N)=O)[C@@H](O)[C@H](Oc2ccc3c(O)c(NC(=O)c4ccc(O)c(CC=C(C)C)c4)c(=O)oc3c2C)OC1(C)C [Novobiocin sodium salt]
growth [1]: 0.0437 ± 0.0029
growth [2]: 0.0409 ± 0.0007
growth [3]: 0.0461 ± 0.0025
growth [4]: 0.0415 ± 0.00082
growth [5]: 0.0423 ± 0.00026

Cc1ccccc1C(OCCN(C)C)c1ccccc1 (stereo not given) [Orphenadrine hydrochloride]
growth [1]: 0.26 ± 0.024
growth [2]: 0.266 ± 0.015
growth [3]: 0.189 ± 0.0084
growth [4]: 0.148 ± 0.0039
growth [5]: 0.159 ± 0.0037

CCN1CCCC1CNC(=O)c1cc(S(N)(=O)=O)ccc1OC (stereo not given) [Sulpiride]
growth [1]: 0.291 ± 0.012
growth [2]: 0.248 ± 0.0039
growth [3]: 0.198 ± 0.02
growth [4]: 0.174 ± 0.0021
growth [5]: 0.147 ± 0.0072

CCOC(=O)C1=C(C)NC(C)=C(C(=O)OC)C1c1cccc(Cl)c1Cl (stereo not given) [Felodipine]
growth [1]: 0.0729 ± 0.024
growth [2]: 0.0553 ± 0.0007
growth [3]: 0.0562 ± 0.0017
growth [4]: 0.0517 ± 0.00035
growth [5]: 0.0625 ± 0.0023

C[C@](N)(Cc1ccc(O)c(O)c1)C(=O)O [Methyldopa (L,-)]
growth [1]: 0.298 ± 0.0073
growth [2]: 0.27 ± 0.0043
growth [3]: 0.24 ± 0.021
growth [4]: 0.188 ± 0.017
growth [5]: 0.146 ± 0.0063

COc1ccc(-c2cc(=S)ss2)cc1 [Anethole-trithione]
growth [1]: 0.232 ± 0.008
growth [2]: 0.218 ± 0.019
growth [3]: 0.18 ± 0.0053
growth [4]: 0.12 ± 0.026
growth [5]: 0.168 ± 0.0049
